Shown are actives, neighbours in structure and some others; about 3% of the full set was active somewhere.
EBV LMP1 NFkB = reduces LMP1-driven NF-kappaB luciferase signal | AID 504558 | inhibition, % at 12.5 µM | LMP1-induced NF-kappaB luciferase reporter cells, luminescence | 0.69% of 350,000 active; in the data active = inhibition above about 41%; inconclusive = no clear call, values can overlap the other calls
KKLEB cytotox = reduces viability of KKLEB cystic fibrosis airway cells. activity change (cytotoxicity), % at 5 µM. KKLEB CF airway cells viability, ATPlite luminescence, overnight; active compounds read low; cells stimulated with P. aeruginosa culture filtrate. 0.36% of 360,000 active;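 active = corrected activity change at or below -50% at 5 µM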
Peg3 prom inh-1 = inhibitors of Peg3 promoter; HeLa PEG-Prom luciferase reporter, luminescence, overnight; inhibition, % at 20 µM; 1.7% of 360,000 active; AID 588405;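 active = inhibition of at least 50% at 20 µM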
TRPM1 prom inh = MITF TRPM1 promoter inhibition in SK-MEL-5 cells. 0.83% of 330,000 active. inhibition, % at 12.5 µM. AID 488899. SK-MEL-5 TRPM1 promoter luciferase, 24 h;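 active = mean inhibition across replicates of 60% or more, whatever share of single replicates reaches that level; inconclusive = some that reach 60%, reason not given; inactive = mean inhibition across replicates below 60%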
CF NFkB block = cystic fibrosis NF-kB activation inhibition; inhibition, % at 5 µM; KKLEB NF-kB-GFP reporter, PAF-induced, GFP fluorescence overnight; 0.86% of 360,000 active;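 active = at least 50% inhibition at 5 µM, scaled per plate between neutral and stimulator controls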;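 note: PAF is a Pseudomonas aeruginosa culture filtrate used as stimulus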
HIF-2a inh = blocks HIF-2a reporter activity | 786-0 RCC cells HIF-2a reporter, luciferase luminescence, overnight | 0.72% of 360,000 active | inhibition, % at 18.8 µM;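 active = inhibition of the luminescence signal of 40% or more relative to plate controls, in a single-dose primary screen at 18.75 µM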
Peg3 prom inh-2 = Peg3 promoter inhibition confirmation; inhibition, % at 20 µM; AID 602417; HeLa PEG-Prom luciferase reporter, luminescence, overnight; 84% of 1,300 active; shares compounds with Peg3 prom inh-1;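 active = at 20 µM dose, 40% or more inhibition averaged across four replicates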
Of the large screens only hits and unclear results are named; the others gave an inactive call (follow-up assays come after a bar, where shown).

Cc1ccc2oc(/N=C(\N)NC(=O)C(C)(C)C)nc2c1	EBV LMP1 NFkB 65.9, KKLEB cytotox -61.4, Peg3 prom inh-1 81.8, TRPM1 prom inh 71.6, HIF-2a inh 81.0 | Peg3 prom inh-2 85.0
OCCCn1c(CCNc2nc(-c3ccc(Cl)cc3)cs2)nc2cc(C(F)(F)F)ccc21	none
CC(=NNC(=S)N1CCN(c2ccccn2)CC1)c1ccccn1	none
Cc1cc(S(=O)(=O)c2ccc(Cl)cc2)nc(S(=O)(=O)c2ccc(Cl)cc2)c1C#N	EBV LMP1 NFkB 52.3, KKLEB cytotox -93.4, Peg3 prom inh-1 112.8, CF NFkB block 87.5, HIF-2a inh 89.0 (no result: TRPM1 prom inh) | Peg3 prom inh-2 96.7
CCOC1=C2[C@H]([C@H]3C(=O)N(c4ccccc4)C(=O)[C@H]3C1)[C@@H](C(C)C)N(S(=O)(=O)c1ccc(C)cc1)[C@H]2c1ccccc1	none (no result: EBV LMP1 NFkB, TRPM1 prom inh)
Cc1ccsc1/C=N/Nc1cccc(C(=O)O)c1	EBV LMP1 NFkB 66.2, Peg3 prom inh-1 85.9, TRPM1 prom inh 95.7, HIF-2a inh 85.5 | Peg3 prom inh-2 73.7
C=C(C)Cn1c(SCC(=O)N/N=C/c2c(O)ccc3ccccc23)nc2ccccc2c1=O	Peg3 prom inh-1 60.9 | Peg3 prom inh-2 63.9
CCCCNc1c(-c2ccc(OC)c(SC(C)CC)c2)nc2ccc(Cl)cn12 (configuration not stated)	none
NC(c1csc(Nc2nccc(C(F)(F)F)n2)n1)C1CCCCC1 (configuration not stated)	Peg3 prom inh-1 82.5 (no result: EBV LMP1 NFkB, TRPM1 prom inh) | Peg3 prom inh-2 94.0
CN(C)CCNC(=O)/C(=C/c1ccc(-c2ccc(Cl)cc2)o1)NC(=O)c1ccccc1	Peg3 prom inh-1 100.1, TRPM1 prom inh 66.0 | Peg3 prom inh-2 97.3
COc1ccc(-n2ncc3c(N(C)C4CCCCC4)ncnc32)cc1	EBV LMP1 NFkB 51.6, KKLEB cytotox -79.2, Peg3 prom inh-1 71.4, HIF-2a inh 70.3 | Peg3 prom inh-2 70.6
O=C(CCCN1C(=O)/C(=C/c2ccccc2Cl)SC1=S)NNC(=O)c1ccc(Cl)cc1	Peg3 prom inh-1 63.8, HIF-2a inh 73.3 | Peg3 prom inh-2 44.7
CCc1ccc(Oc2coc3cc(OCC(=O)Nc4cc(C)ccc4C)ccc3c2=O)cc1	Peg3 prom inh-1 54.2 | Peg3 prom inh-2 43.2
CC(C)C[C@H]1CN(CCCC[C@H]2CNC(=O)C(=O)N2CCc2ccc(O)cc2)C(=O)C(=O)N1CCC1CCCCC1	none (no result: EBV LMP1 NFkB, KKLEB cytotox, Peg3 prom inh-1, TRPM1 prom inh, CF NFkB block)
CC1CN=C(NS(=O)(=O)c2ccccc2)N1 (configuration not stated)	none (no result: TRPM1 prom inh)
Cc1ccccc1NC(=O)Nc1nc(C(N)C2CCCCC2)cs1 (configuration not stated)	Peg3 prom inh-1 85.7 (no result: EBV LMP1 NFkB, TRPM1 prom inh) | Peg3 prom inh-2 80.6
Cc1ccc(C(=O)N/C(=C\c2ccc(-c3cccc([N+](=O)[O-])c3)o2)C(=O)NCCCN(C)C)cc1	Peg3 prom inh-1 86.5 | Peg3 prom inh-2 92.6
Oc1c(Cl)cc(Cl)c2cccnc12	Peg3 prom inh-1 64.2 | Peg3 prom inh-2 66.3
O=C(Nc1nccs1)c1cc2c(s1)CCCCC2	EBV LMP1 NFkB 52.1, KKLEB cytotox -54.3, Peg3 prom inh-1 58.0, HIF-2a inh 51.2 | Peg3 prom inh-2 inactive
COc1ccc(-c2cc(C(F)F)n3ncc(C(=O)n4ccnc4C)c3n2)cc1	Peg3 prom inh-1 54.6, CF NFkB block 74.3 | Peg3 prom inh-2 94.8
O=C(COc1ccc(CNC[C@H]2O[C@@H](n3ccc(=O)[nH]c3=O)[C@H](O)[C@@H]2O)cc1)Nc1ccccn1	none (no result: EBV LMP1 NFkB, TRPM1 prom inh)
COC(=O)C1=C(C(=O)OC)C(C(=O)OC)C(C(=O)OC)C(C(=O)OC)(C(=O)OC)C(C(=O)OC)=C1C(=O)OC (configuration not stated)	Peg3 prom inh-1 107.1 | Peg3 prom inh-2 98.5
COc1ccc(-c2nc3ccccc3n2Cc2ccccc2)cc1	none
CSCCC(C(=O)Nc1c(C)cccc1C)N1CCN(c2ccc(C(F)(F)F)cn2)CC1 (configuration not stated)	none (no result: EBV LMP1 NFkB, TRPM1 prom inh)
O=C(Nc1ccc(F)cc1)C(c1cc2ccccc2o1)N1CCN(C(=O)c2ccco2)CC1 (configuration not stated)	none (no result: EBV LMP1 NFkB, KKLEB cytotox, Peg3 prom inh-1, TRPM1 prom inh, CF NFkB block)
CN(Cc1ccco1)c1ncnc2ccc(-c3ccc4c(c3)OCO4)cc12	none
CC(C)CC1C(=O)N(Cc2cn(CCC3OCCO3)nn2)CCS(=O)(=O)N1Cc1ccc(-c2ccc(F)cc2)cc1 (configuration not stated)	Peg3 prom inh-1 50.2 (no result: TRPM1 prom inh) | Peg3 prom inh-2 55.3
COc1cccc(/C=C2/Sc3ccc(C(=O)NCCCN4CCCC4)cc3NC2=O)c1	Peg3 prom inh-1 78.1 | Peg3 prom inh-2 93.6
COc1cc(C(=O)Nc2ccc(C)cn2)ccc1OCC(=O)N1CCOCC1	none
Cc1ccccc1Cn1nnc2c1C(=O)c1ccccc1C2=O	none
CCCOc1ccc2cc(-c3ccccn3)c(=O)oc2c1	EBV LMP1 NFkB 60.5, Peg3 prom inh-1 74.4, HIF-2a inh 55.1 | Peg3 prom inh-2 68.0
O=C(Nc1ccc([N+](=O)[O-])cc1)C(=O)Nc1cccc(C(=O)O)c1	EBV LMP1 NFkB 90.1, Peg3 prom inh-1 64.2, HIF-2a inh 79.5 (no result: TRPM1 prom inh) | Peg3 prom inh-2 68.4
OC[C@@H]1CN(Cc2cccnc2)C[C@H](n2cnc3c(NC4CCCC4)ncnc32)O1	none (no result: EBV LMP1 NFkB, TRPM1 prom inh)
CCc1ccc(NC(=O)CSc2nc3ccccc3c(=O)n2CCCN2CCC(C)CC2)cc1	Peg3 prom inh-1 92.9 | Peg3 prom inh-2 94.7
CN(C)CC1CCC/C(=C\c2ccc(OC(=O)c3ccc(Cl)cc3)cc2)C1=O (configuration not stated)	Peg3 prom inh-1 105.2, TRPM1 prom inh 91.5 | Peg3 prom inh-2 100.1
CC1CCc2c(sc3ncn(CC(=O)N=Nc4c(O)[nH]c5ccccc45)c(=O)c23)C1 (configuration not stated)	none
COc1ccccc1-c1cc(C(F)(F)F)nc(N2CCCC2)n1	none
CC(=NNC(=S)N1CCN(C2CCCCCC2)CC1)c1ccccn1	Peg3 prom inh-1 102.2, TRPM1 prom inh 83.0 | Peg3 prom inh-2 98.5
Cc1cc(=O)n(CCO)c(O)c1C#N	none
O=C(Nc1cccc(O)c1)c1ccc(NC(=O)C2CCCO2)cc1 (configuration not stated)	none
COc1ccc2c(CN3CCN(Cc4ccccc4)CC3)cc(=O)oc2c1	none (no result: TRPM1 prom inh)
CC(C)Cc1nc2oc3c(NCCCN4CCOCC4)ncnc3c2c2c1CCC2	none
O=C(C[C@H]1CC[C@@H](NC(=O)Cc2cccnc2)[C@@H](CO)O1)NCc1ccc2c(c1)OCO2	none (no result: EBV LMP1 NFkB, KKLEB cytotox, Peg3 prom inh-1, TRPM1 prom inh, CF NFkB block)
Cc1c(C)c2c(OCC(=O)NCC3CCC(C(=O)O)CC3)cc3c(c2oc1=O)CCC(C)(C)O3 (configuration not stated)	none (no result: EBV LMP1 NFkB, TRPM1 prom inh)
COc1cccc(Nc2nc(C(N)C3CCCCC3)cs2)n1 (configuration not stated)	Peg3 prom inh-1 95.6 (no result: EBV LMP1 NFkB, TRPM1 prom inh) | Peg3 prom inh-2 63.4
CCCCC1C(=O)N(c2ccccc2)N(c2ccc(O)cc2)C1=O (configuration not stated)	EBV LMP1 NFkB 54.6, Peg3 prom inh-1 101.3, TRPM1 prom inh 96.1, CF NFkB block 82.5, HIF-2a inh 95.5 | Peg3 prom inh-2 73.6
N#CC1c2ccccc2-c2ccccc2N1C(=O)c1ccccc1 (configuration not stated)	none (no result: TRPM1 prom inh)

Screening results deposited in PubChem BioAssay by several laboratories.
